# Compounds with a hit are over-represented: about 6.2% of the library has one in this group of screens.
# HT1080 IDH1KD tx – HT-1080 IDH1 knockdown cell toxicity (counter line); HT-1080 IDH1 knockdown viability, ATP luminescence, 48 h; Potency, µM (titrated, usually from 46.1 µM), without a hit: at the highest dose activity, negative = toxicity, actives largely listed as cytotoxic; hit rate 2% among 360,000; AID 686971;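 also: 0% = DMSO wells and -100% = cell-free medium wells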
#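 In this qHTS, HT-1080 cells depleted of IDH1 are exposed for 48 h at 37 °C to compound titrations. Toxicity is scored from CellTiter-Glo luminescence, with DMSO as full viability and medium alone as none.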
# ATXN viability – cell viability loss in ATXN counter-screen; S2 cells (HEK-293 line with an ATXN2-luciferase reporter) viability, CellTiter-Fluor protease fluorescence, 24 h; Potency, µM (top dose mostly 56.7 µM), most hits filed as cytotoxic; hit rate 0.49% among 400,000; AID 651635; also: nearly all actives have a fitted effect of over 40% in size
# KB-3-1 cytotox – kills parental KB-3-1 adenocarcinoma cells. KB-3-1 viability, CellTiter-Glo ATP luminescence, 72 h. Potency, µM (highest dose often 46.1 µM), hits mostly cytotoxic. hit rate 1.4% among 400,000; also: % is scaled to controls: 0 for no effect and ±100 for the full control effect; nearly all actives have a fitted effect of over 60% in size
#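 Cytotoxicity measured as CellTiter-Glo luminescence after 72 h at 37 C. Compound titrations were pinned onto drug-naive KB-3-1 parental adenocarcinoma cells grown in DMEM with 10% FBS, and normalized data fitted to concentration-response curves.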
# HT1080NT lethal – kills 2HG-producing HT-1080-NT fibrosarcoma cells. HT-1080-NT fibrosarcoma viability, CellTiter-Glo ATP luminescence, 48 h. AID 686970. hit rate 1.6% among 360,000. Potency, µM (highest dose often 46.1 µM), inactives show at the highest dose activity, negative = less viability, actives largely listed as cytotoxic;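 also: NT is the 2HG producing partner of a matched IDH1 knockdown line; 0% = DMSO-treated cells and -100% = media-only wells without cells; nearly all actives have a fitted effect of over 55% in size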
#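 Read-out is CellTiter-Glo luminescence after 10 minutes at room temperature, following 48 hours' compound treatment of HT-1080-NT cells (750 cells/well, RPMI, 5% FBS, 37 degrees C).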
# ATXN2 expr inh – inhibitors of ATXN2 expression; HEK-293 ATXN2-luciferase reporter, luminescence, 24 h; Potency, µM (highest dose often 57 µM), for inactives: at the highest dose activity change, negative = inhibition, usual class: inhibitors; hit rate 0.72% among 360,000; AID 1745845; also: % is scaled to controls: 0 for no effect and ±100 for the full control effect; nearly all actives have a fitted effect of over 55% in size
#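 qHTS (up to 57 uM final) was run with 24 h compound exposure of reporter cells at 37 °C. Each well was multiplexed: SteadyGlo luminescence measured ATXN2-luciferase expression after a fluorogenic Gly-Phe-AFC viability readout (25 uM final).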
# KB-V1 cytotox – kills drug-selected multidrug resistant KB-V1 cells | KB-V1 MDR cells viability, CellTiter-Glo, 72 h | Potency, µM (top dose mostly 46.1 µM), most hits filed as cytotoxic | hit rate 3.4% among 400,000; also: % is scaled to controls: 0 for no effect and ±100 for the full control effect; nearly all actives have a fitted effect of over 60% in size
#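 Readout: CellTiter-Glo luminescence, 10 min after addition. Cells: KB-V1 MDR subline, 72 h at 37 degrees C with compound. Analysis: corrected, normalized data fitted to concentration-effect curves.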
# The depositor's hits bear a star; i = inactive; ? = inconclusive; . = no result shown; [ ] = another dose, or the depositor's remark. Calls follow the shape of the dose curve; as a rule, active = well fitted curve in the direction sought with a large enough effect; inconclusive = small, poorly fitted or top-dose-only effect, or another doubt; inactive = no such curve, though single readings can be large; an effect the other way counts as inactive or inconclusive. Potency is read from the fitted curve at half-maximal effect.
SMILES,HT1080 IDH1KD tx,ATXN viability,KB-3-1 cytotox,HT1080NT lethal,ATXN2 expr inh,KB-V1 cytotox
O=C1/C(=C/c2ccc([N+](=O)[O-])cc2)C=C(c2ccccc2)N1c1ccccc1,-10%,i,i,-3%,-2%,i
COc1ccccc1N1CCN(c2cc(=O)n(Cc3ccc(F)cc3)c(=O)[nH]2)CC1,?,?,5.2µM*,12µM*,-4%,?
Cc1cccc(Cn2ccc(NC(=O)c3ccc4c(c3)OCO4)n2)c1,1%,i,i,-4%,7%,18µM*
COc1cc2c(cc1OC)C(=O)N1[C@H]3c4cc(C)ccc4OC[C@@H]3[C@H](c3ccccc3)[C@]1(C)C(=O)N2,16µM*,i,?,?,-12%,?
CCSc1cc(C)nc2c(-c3ccccc3)c(C)nn12,8%,i,i,2%,4%,i
Cc1c(C(=O)NCC2COc3ccccc3O2)oc2ccc(S(=O)(=O)N3CC(C)CC(C)C3)cc12 (centres undefined),-1%,i,i,0%,-3%,?
O=C(CSc1nc(-c2cccs2)nc2cc(=O)[nH]n12)Nc1ccccc1Cl,.,i,i,.,7%,i
C[N+]1(CC(=O)c2ccc(O)c(O)c2)CCOCC1,.,.,i,.,.,i
CC1(C)Cc2cccc(OCC(=O)Nc3ccccc3N3CCOCC3)c2O1,8%,i,i,11%,-7%,3.7µM*
CC1=C(C(=O)OC(C)C)C(c2ccccc2)NC(=S)N1C (centres undefined),?,i,i,-10%,-4%,18µM*
Cc1cc(C(=O)N2CC=C(c3ccccc3)CC2)c2ccccc2n1,1.6µM*,?,?,?,?,1.5µM*
COCCn1c(C)cc(C(=O)CSc2nnc(C)s2)c1C,-17%,i,i,-12%,5µM*,i
COc1ccccc1NC(=O)CN1C(=O)CC(c2ccc(C)c(C)c2)=Nc2ccccc21,.,?,i,.,23%,16µM*
Cc1ccc(-n2c(=O)c3sc4ccccc4c3n(C)c2=O)cc1F,.,i,i,.,9%,i
COc1ccc(-c2noc(-c3ccc(NC4CCCC4)c([N+](=O)[O-])c3)n2)cc1,.,i,i,.,8%,i
COc1cc(/C=C2/SC(=S)N(C)C2=O)ccc1OC(=O)c1ccco1,-14%,i,i,5%,1%,i
C=CCn1c(CNc2ccc(C)cc2)nnc1SCC(=O)N/N=C/c1ccc(O)cc1O,-16%[9.24 µM],i,i,?,20µM*,i
Cc1ccc(N2C(=O)C3C4C=CC(CNC(=S)Nc5cccc(Cl)c5)(O4)C3C2=O)cc1 (centres undefined),-4%,i,i,-3%,-18%,12µM*
O=C(COc1ccccc1Br)NC1CCCC1,-9%,i,?,-14%,6%,16µM*
Cc1cc2cc(CN(Cc3ccco3)S(=O)(=O)c3c(C)ccc4nsnc34)c(=O)[nH]c2cc1C,?,?,3.3µM*,?,?,1.6µM*
COC(=O)c1ccc(CC2(C)C(=O)Nc3ccc(-c4cccc(C(F)(F)F)c4)cc32)o1 (centres undefined),?,32µM*,?,?,?,?
CC(C)OC(=O)OCOP(=O)(CO[C@H](C)Cn1cnc2c(N)ncnc21)OCOC(=O)OC(C)C,.,i,.,.,?,.
COc1ccc(NC(=O)c2cc(S(=O)(=O)N3CCCC3)oc2C)cc1,1%,i,i,-13%,.,?
Brc1ccccc1OCCCCn1cnc2ccccc21,?,i,5.2µM*,-16%,-8%,?
Cc1ccc(N(CC(=O)Nc2ccc(Cl)cc2)S(=O)(=O)c2cccc3nonc23)cc1,.,i,i,.,-12%,?
CC(C)C[C@@H](CN1CCC[C@@H]1CN1C(=O)C(=O)NC[C@@H]1Cc1ccccc1)N1C[C@H](Cc2ccc(O)cc2)N(CC2CCCCC2)C(=O)C1=O,-9%,?,?,-3%,-2%,?
O=S(=O)(c1ccccc1)c1cnc(-c2cccnc2)nc1-c1ccc(Cl)c(Cl)c1,0%,i,i,6%,0%,6.5µM*
CCc1ccc(NC(=O)C(C)OC(=O)c2ccc(NS(=O)(=O)c3ccc(C)c([N+](=O)[O-])c3)cc2)cc1 (centres undefined),?,?,23µM*,?,-25%,?
COc1cc(CN2CCN(c3cccc(C)c3C)CC2)cc(OC)c1O,0%,i,i,-12%,-4%,18µM*

# Bioassay records deposited in PubChem by National Center for Advancing Translational Sciences (NCATS).
